Artemis inh: blocks endonuclease activity of human Artemis. Q96SD1. recombinant Artemis, quenched FAM hairpin cleavage fluorescence. inhibition, % at 10 µM. 30,000 compounds, 0.78% hits. AID 686954;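 active means at 10 µM dose, at least 30% inhibition, measured as corrected fluorescence normalized to stimulator and neutral control wells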
Target sequence (Q96SD1 whole entry, looked up): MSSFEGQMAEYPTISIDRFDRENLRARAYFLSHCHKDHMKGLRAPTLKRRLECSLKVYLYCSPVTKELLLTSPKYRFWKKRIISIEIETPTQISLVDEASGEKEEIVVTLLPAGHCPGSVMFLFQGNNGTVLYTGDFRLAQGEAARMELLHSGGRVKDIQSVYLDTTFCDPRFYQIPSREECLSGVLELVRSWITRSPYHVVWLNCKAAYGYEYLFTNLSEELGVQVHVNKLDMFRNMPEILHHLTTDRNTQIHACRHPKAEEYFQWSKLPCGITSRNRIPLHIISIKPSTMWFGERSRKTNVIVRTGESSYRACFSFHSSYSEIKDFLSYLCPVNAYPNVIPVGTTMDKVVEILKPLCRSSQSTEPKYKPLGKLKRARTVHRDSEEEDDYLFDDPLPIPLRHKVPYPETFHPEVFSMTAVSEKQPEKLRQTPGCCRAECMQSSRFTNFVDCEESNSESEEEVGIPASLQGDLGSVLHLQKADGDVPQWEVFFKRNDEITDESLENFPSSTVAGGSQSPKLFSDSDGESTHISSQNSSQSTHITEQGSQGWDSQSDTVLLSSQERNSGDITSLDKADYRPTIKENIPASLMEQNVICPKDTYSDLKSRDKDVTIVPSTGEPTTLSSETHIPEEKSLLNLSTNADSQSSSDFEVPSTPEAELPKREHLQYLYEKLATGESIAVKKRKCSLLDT
A number is an active result; – = inactive. The full list was thinned out, with hits kept by preference.

SMILES | Artemis inh
O=C(c1ccccc1-c1nc2ccccc2[nH]1)N1CCCCC1 | –
CCCSc1cc(N2CCOCC2)nc(-c2ccccc2Cl)n1 | –
Cc1[nH]n(-c2ccccc2)c(=O)c1C=Nc1cnc2ccccc2c1 | –
Cc1ccc(Nc2cc(C)nn2-c2nc(C)cc(=O)[nH]2)cc1 | 35
Cc1ccc(NC(=O)c2cc(S(=O)(=O)c3ccccc3)ccc2Cl)cc1 | –
O=C(COC(=O)c1cc(S(=O)(=O)N2CCOCC2)ccc1Cl)Nc1ccc2c(c1)OCO2 | –
c1ccc2c(SCc3cn4cccnc4n3)ncnc2c1 | –
CCN1C(=O)/C(=C2/C=Cc3ccccc3N2C)OC1=S | –
CCC(C)NS(=O)(=O)c1ccc(-c2csnn2)s1 (centres undefined) | –
Nc1ccc2nc(-c3ccc(N)c(Cl)c3)[nH]c2c1 | –
CCCCN1C(=O)NC2NC(=O)NC21 (centres undefined) | –
COc1ccc(C)cc1NC(=O)CN(C)S(=O)(=O)c1cccs1 | –
Cc1ccc(/C=C/C(=O)N2CC(C)CC(C)C2)o1 (centres undefined) | –
Cc1ccc(NCN2C(=O)c3ccccc3C2=O)c(C)c1 | –
O=C1C(C=Nc2ccccc2)=C(O)c2ccccc21 | –
O=C(c1ccc2c3c(cccc13)C(=O)N(O)C2=O)N1CCCCC1 | 47
COC(=O)c1cc(C#N)c(NCc2ccccc2)nc1C | –
Cc1nc(NC(C)C)c2cnn(CCc3ccccc3)c2n1 | –
CCN1/C(=C/c2ccc3ccccc3[n+]2CC)C=Cc2ccccc21 | 38
CCN(CC)c1ccc(C(=O)n2cnc3ccccc32)cc1 | 30.0
O=C(O)CCN1C(=O)/C(=C/c2ccc(-c3nc4ccccc4s3)o2)SC1=S | –
Clc1ccc(CSc2nnnn2-c2ccc3c(c2)OCO3)c(Cl)c1 | –
COc1ccc(C(=O)N(C(C)C)C(C)C)c(OC)c1 | –
O=C(COC(=O)c1ccccc1Nc1cccc(C(F)(F)F)c1)NCc1ccco1 | –
Cc1cc(OCC(=O)N2CCCC2)cc(C)c1Cl | –
SMILES | Artemis inh
Cc1ccccc1NC(NC(=O)c1cccs1)C(Cl)(Cl)Cl (centres undefined) | –
COc1ccc2c3c(cccc13)N(C)N=C2C | 58.0
O=c1[nH]c(-c2ccccn2)nc2ccccc12 | –
CCOC(=O)N1CCN(c2nc3ccccc3nc2C(C#N)S(=O)(=O)c2ccc(C)cc2)CC1 (centres undefined) | 32.7
Oc1c(Br)cc(Br)cc1/C=N/c1nc2c(s1)CCCC2 | –
COCCNC(=O)c1c(N)n(CCC2=CCCCC2)c2nc3ccccc3nc12 | –
COc1cccc(CNc2cc(CSc3ccc(Cl)cc3)nc(C)n2)c1 | –
CCn1c(-c2ccccc2Cl)nn(CC(=O)Nc2ccccc2C)c1=S | –
C=CCOC(=O)c1cc(-c2ccc(/C=C3\C(=O)NC(=O)C(C#N)=C3C)o2)ccc1Cl | 35.6
CC1(C)Oc2ccc3ccc(=O)oc3c2/C(=C/NC2CCCCC2)C1=O | –
COc1ccc(Cl)cc1NC(=O)NCCCl | –
Cc1ccc(O)c(N=CC2=C(O)c3ccccc3C2=O)c1 | 38.0
CCOc1ccc(S(=O)(=O)N(CC(=O)N/N=C/c2ccc(-c3ccc([N+](=O)[O-])cc3)o2)c2ccccc2)cc1 | –
Cc1cccc(C)c1NC(=O)CN1C(=O)S/C(=C\c2cccn2-c2cccc(C(=O)O)c2)C1=O | –
CCN(CCO)c1ccc(-n2c(N)c(C(=O)OC)c3nc4ccccc4nc32)cc1 | –
COc1cc(/C=N/NC(=O)c2cnn3c(C)cc(-c4ccccc4)nc23)ccc1O | –
C/C(=N/NC(=O)c1ccoc1C)C12CC3CC(CC(C3)C1)C2 | –
Cc1ccc(C(=O)N/C(=C\c2ccc(-c3cc(Cl)ccc3Cl)o2)C(=O)NCc2cccnc2)cc1 | 34
c1ccc(N2CCN(c3nc(-c4ccccn4)nc4ccccc34)CC2)cc1 | 93
C/C(=N/NS(=O)(=O)c1ccc(Cl)cc1)c1cccc(NC(=O)c2ccc(Cl)cc2Cl)c1 | –
O=c1c2ccccc2nc(SCc2cn3ccsc3n2)n1-c1ccc(F)cc1 | –
Cc1[nH]n(-c2ccccc2)c(=O)c1C1(C(F)(F)F)C(=O)N(c2ccc(F)cc2)C2=C1C(=O)CC(C)(C)C2 (centres undefined) | –
O=C(Nc1ccccc1F)c1ccc(-n2cncn2)nc1 | –
CCc1cc2c(SCC(=O)c3ccc(Cl)s3)ncnc2s1 | –
COc1ccc(/C=C\C(=O)c2c(O)ccc3c(C)cc(=O)oc23)cc1OC | –
SMILES | Artemis inh
O=C(CSc1ncn[nH]1)Nc1ccccc1Sc1ccc(Cl)cc1 | –
CCCCOc1ccc(CNC(=S)N/N=C/c2ccc(OC)c(OC)c2)cc1 | –
COc1ccccc1CN(C(=O)c1ccco1)C(C(=O)NC1CCCC1)c1ccncc1 (centres undefined) | 83.5
c1ccc2c(N3CCCCCC3)nc(-c3ccncc3)nc2c1 | –
O=c1c2ccccc2nc2n1C(CSCc1ccc(Cl)cc1Cl)CS2 (centres undefined) | –
COc1ccc(/C=N/NC(=O)c2nn(-c3ccc(C)c(C)c3)c(=O)c3ccccc23)cc1 | –
CCC(=O)N(C)/C=C1\Sc2ccccc2C1=O | –
CC1=NOC(=O)/C1=C\c1ccc(-c2cccc(Cl)c2)o1 | –
CCOC(=O)c1nnn(-c2nonc2N)c1CN(C)Cc1ccccc1 | –
COc1ccc(/C=N/NC(=O)c2nc(-c3ccccc3)cc(-c3ccccc3)n2)cc1 | 35
CCCC(=O)Nc1ccc(N2CCCCC2)cc1 | –
C=CCn1c(N)c(C(=O)OCCC)c2nc3ccccc3nc21 | 40
COc1cc(C=O)ccc1OCCOCCOc1c(C)cc(Cl)cc1Cl | –
Cc1oc2c(c1C(=O)c1ccccc1)C(=O)C(=O)c1ccccc1-2 | 59
CC1Cc2ccccc2N1C(=O)CN1CCC(n2nnc3cc(C(F)(F)F)ccc32)CC1 (centres undefined) | –
CC(OC(=O)C1CCN(S(=O)(=O)c2ccc(Cl)cc2)CC1)C(=O)N1CCc2ccccc21 (centres undefined) | –
Cc1cc(Nc2nc3ccccc3[nH]c2=O)n(-c2ccccc2)n1 | –
N#Cc1c(-c2ccccc2)ccn(Cc2ccc(Cl)cc2)c1=O | –
COCCNC(=O)COC(=O)/C=C/c1c(C)nn(Cc2ccc(Cl)cc2Cl)c1Cl | –
CC1CCN(c2cc(N)c(Cl)cc2[N+](=O)[O-])CC1 | –
O=C(c1ccccc1-c1ccccc1)N1CCCC1 | –
Oc1ccccc1-c1nc(N2CCN(Cc3ccccc3)CC2)c2ccccc2n1 | –
CC(C)C(c1nnnn1C(C)(C)C)N1CCN(c2cccc(Cl)c2)CC1 (centres undefined) | –
O=C(N/N=C/c1ccc(-c2ccc(S(=O)(=O)Nc3ncccn3)cc2)o1)c1cc2ccccc2cc1O | 33
N#Cc1c(N)sc2c1CCN(CCc1ccccc1)C2 | –
COc1ccc(N=CC2=C(O)c3ccccc3C2=O)cc1 | –
Cc1ccccc1NC(=O)CN1C(=O)S/C(=C\c2cccn2-c2cccc(C(=O)O)c2)C1=O | –

Screening data from PubChem.
